Inconclusive results are not listed. Active and inactive are the calls of the source. Calls follow the shape of the dose curve; as a rule, active = well fitted inhibition curve with a large enough effect; inconclusive = small, poorly fitted or top-dose-only effect; inactive = flat fitted curve, though single readings scatter. *1 amine or outer side, *2 acyl side, *3 side chain or, on linkers, in order; H or OH if unused. Where a SMILES comes first, the peptide text is derived from it. Bridges are numbered along the chain shown (N, C = ends). [ ]: non-standard residue; d: D form. The star is where a group is joined. pTerphenylCO(4''-OnC5H11) = CCCCCOc1ccc(-c2ccc(-c3ccc(C(=O)*)cc3)cc2)cc1; Orn(4R-OH,5R-OH) = O=C([C@H](C[C@@H](O)[C@@H](O)N[*:3])N[*:1])[*:2]; hTyr(3S-OH,4S-OH) = N[C@H](C(=O)O)[C@H](O)[C@@H](O)c1ccc(O)cc1; Pro(3S-OH,4S-Me) = C[C@H]1CN[C@H](C(=O)O)[C@H]1O; Hyp = O=C(O)[C@@H]1C[C@@H](O)CN1
Target: Calcium and integrin-binding protein 1 (Homo sapiens) (UniProt Q99828)
Assay: Primary qHTS for Identification of Calcium Integrin Binding Protein 1 (CIB1) Competitor (AID 1508620);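 also: GST tagged CIB1 binding a fluorescein labelled alphaIIb integrin peptide tracer; top concentration of the series differs between compounds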
Details: CIB1-GST / FITC-alphaIIb peptide fluorescence polarization; series mostly up to 114 µM; activity change, negative = inhibition: at the top concentration
Procedure, shortened: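 CIB1-GST (1 uM final) and compound incubated 15 min at room temperature before adding FITC-alphaIIb peptide tracer (100 nM final). Competition for binding read by fluorescence polarization (ex 480, em 540) after another 15 min at room temperature.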
% is scaled to controls: 0 for no effect and ±100 for the full control effect.

Sequence of Calcium and integrin-binding protein 1 (Homo sapiens) (Q99828 whole entry, looked up): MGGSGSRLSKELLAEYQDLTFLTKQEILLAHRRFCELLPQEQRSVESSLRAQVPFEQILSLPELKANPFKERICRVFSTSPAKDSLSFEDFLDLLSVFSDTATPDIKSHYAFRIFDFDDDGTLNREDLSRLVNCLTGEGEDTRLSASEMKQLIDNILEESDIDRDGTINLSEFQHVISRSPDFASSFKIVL

Row | Structure (SMILES) | activity change, negative = inhibition
1 | C[C@H](Nc1ncnc2nc[nH]c12)c1cc2cccc(Cl)c2c(=O)n1-c1ccccc1 | -2.01% (inactive)
2 | C=C1C(=O)O[C@@H]2C[C@H](C)[C@@H]3CC(=O)C(C)=C3C[C@H]12 | 2.78% (inactive)
3 | CC(=O)[C@H]1CC[C@H]2[C@@H]3CC=C4C[C@@H](OS(=O)(=O)O)CC[C@]4(C)[C@H]3CC[C@]12C | 2.13% (inactive)
4 | COc1cc(O)cc(/C=C/c2cccc(O)c2)c1 | 3.13% (inactive)
5 | CCn1c(=O)c(-c2ccc(Cl)cc2Cl)cc2cnc(Nc3ccc(N4CCNCC4)c(F)c3)nc21 | 0.0904% (inactive)
6 | Cc1cc(-c2ncc(-c3cccnc3)cc2/C=C/c2ccccc2)cnc1-c1cccnc1 | -0.212% (inactive)
7 | CCCCCOc1ccc(-c2ccc(-c3ccc(C(=O)N[C@H]4C[C@@H](O)[C@@H](O)NC(=O)[C@@H]5[C@@H](O)[C@@H](C)CN5C(=O)[C@H]([C@@H](C)O)NC(=O)[C@H]([C@H](O)[C@@H](O)c5ccc(O)cc5)NC(=O)[C@@H]5C[C@@H](O)CN5C(=O)[C@H]([C@@H](C)O)NC4=O)cc3)cc2)cc1 ({pTerphenylCO(4''-OnC5H11)}-[Orn(4R-OH,5R-OH)]T[Hyp][hTyr(3S-OH,4S-OH)]T[Pro(3S-OH,4S-Me)]; lactam 1-C) | 4.44% [at 57.7 µM] (inactive)
8 | O=C(NCc1ccc(OC(F)(F)F)cc1)C1c2c(F)cccc2C(=O)N1CCc1ccccn1 (stereo not drawn) | 2.73% (inactive)
9 | CCOc1cn(-c2ccc(F)cc2C)nc1C(=O)Nc1ccc(Oc2ccnc3cc(OC)c(OC)cc23)c(F)c1 | -3.64% (inactive)
10 | COC(=O)c1ccc(N2CCN(C)CC2)c(NC(=O)c2cccc(OC)c2)c1 | -0.256% (inactive)
11 | CC(=O)O[C@@H]1C[C@@]2(C)C(CC[C@]3(C)C2CC=C2C4CC(C)(C)CC[C@]4(C(=O)O)CC[C@]23C)C(C)(C)[C@H]1O (stereo partly drawn) | -12% [at 57.7 µM] (inactive)
12 | Cn1c(=O)c2c(ncn2Cc2ccc(C(C)(C)C)cc2)n(C)c1=O | -2.72% (inactive)
13 | COc1ccccc1N1CCN(c2ncnc3n[nH]c(Br)c23)CC1 | 3.68% (inactive)
14 | Oc1ccc(-c2cnc3ccc(NCc4ccco4)nn23)cc1 | -13.6% (inactive)
15 | N#Cc1cccc(C(=O)Nc2cc(-c3ccccc3)nn2-c2ccccc2)c1 | -10.1% (inactive)
16 | C/C=C/C=C/C(=O)O[C@@H]1C=C2COC(=O)[C@]2(O)[C@@]2(C)CCCC(C)(C)[C@H]12 | 4.68% [at 57.7 µM] (inactive)
17 | O=C(NC[C@H]1CN(c2ccc(N3CCOCC3=O)cc2)C(=O)O1)c1ccc(Cl)s1 | 3.2% (inactive)

Row | Structure (SMILES) | activity change, negative = inhibition
18 | CC(C)(C)c1ccc2c(c1)CC[C@H]2NC(=O)Nc1cccc2[nH]ncc12 | 3.67% (inactive)
19 | CC(C)(C[C@@](O)(Cc1cc2ccncc2[nH]1)C(F)(F)F)c1cc(F)ccc1O | -2.64% (inactive)
20 | C=C1CCC2C(C)(C(=O)O)CCCC2(C)C1CCC1=CCOC1=O (stereo not drawn) | -4.32% [at 57.7 µM] (inactive)
21 | COc1cc(CN(CCN)C(=O)c2cccs2)ccc1OCc1ccccc1 | 2.11% (inactive)
22 | O=c1ccc2ccc(OCCCCN3CCN(c4cccc5sccc45)CC3)cc2[nH]1 | 9.14% (inactive)
23 | CN(C)c1cccc(Oc2cnc(Nc3cccc(O)c3)nc2)c1 | -1.83% (inactive)
24 | Cc1[nH]c(/C=C2\C(=O)Nc3cc(-c4ccccc4)ccc32)c(C)c1CCC(=O)O | 108% (inactive)
25 | CN(C)C(CCOc1cccc2ccccc12)c1ccccc1 (stereo not drawn) | 6.68% (inactive)
26 | Cc1cc(C(=O)Cn2cc(C#N)ccc2=O)c(C)n1Cc1ccccc1 | 1.91% (inactive)
27 | CCCCc1ccc(NS(=O)(=O)c2ccc(F)cc2)cc1 | 6.25% (inactive)
28 | C=C(C(=O)OC[C@H]1O[C@@H](OC(=O)/C=C/c2ccccc2)[C@H](O)[C@@H](O)[C@@H]1O)C(O)CO (stereo partly drawn) | 3.29% [at 57.7 µM] (inactive)
29 | CCC/C=C/c1cc2c(C=O)c(O)c(CC=C(C)C)cc2o1 | -14.8% (inactive)
30 | C[C@H]1CC[C@@]2(OC1)O[C@H]1CC3[C@@H]4CC[C@@H]5C[C@@H](O[C@@H]6O[C@H](CO)[C@@H](O[C@@H]7O[C@@H](C)[C@H](O)[C@@H](O)[C@H]7O)[C@H](O)[C@H]6O[C@@H]6O[C@H](CO)[C@@H](O)[C@H](O)[C@H]6O)CC[C@]5(C)C4CC[C@]3(C)[C@H]1[C@@H]2C (stereo partly drawn) | -6.49% [at 30.2 µM] (inactive)
31 | C=CC1(C)CC(O)C(C(=C)C(=O)OC)C(O)C1C(=C)CO (stereo not drawn) | 4.99% (inactive)
32 | CCOc1ccc(-n2c(C(C)N(Cc3cccnc3)C(=O)Cc3ccc(F)c(C(F)(F)F)c3)nc3ncccc3c2=O)cc1 (stereo not drawn) | 2.06% (inactive)
33 | CC(=O)O[C@@H]1[C@@H](OC(C)=O)[C@H](C)O[C@@H](O[C@H]2[C@@H]3C=CO[C@@H](O[C@@H]4O[C@H](CO)[C@@H](O)[C@H](O)[C@H]4O)[C@@H]3[C@@]3(CO)O[C@@H]23)[C@@H]1OC(=O)/C=C/c1ccccc1 | 1.31% [at 30.2 µM] (inactive)
